The list is not random: actives were taken first. Their share in the collection is about 3.6%.
HTT-AS promoter: Primary qHTS for Identification of Small Molecule Activators of Huntingtin-Antisense Promoter Activity. HEK293 HTT-AS promoter firefly luciferase reporter, 24 h; response scale: percent change from vehicle, -100% = no light. AID 1508624, 2021. Potency, µM (highest dose often 57.5 µM), for inactives: top-dose activity change, positive = activation, usual class: activators. actives 0.24% (n = 48,000); note: potency is the fitted concentration of half-maximal effect; nearly all actives have a fitted effect of over 55% in size
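Quantitative HTS used concentration series of up to 57.5 uM final on HEK293 luciferase reporter cells, 24 h at 37 degrees C. Readout was Dual-Glo firefly luminescence.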
pS6 MEF inh: Acumen qHTS Assay for Inhibitors of the mTORC1 Signaling Pathway in MEF (Tsc2-/-, p53-/-) Cells: Sytravon; Tsc2-/- p53-/- MEF, phospho-rpS6 immunofluorescence/PI, 24 h; actives 0.78% (n = 44,000); AID 493208, 2011; Potency, µM (doses to about 38.3 µM), for the others: at the top dose activity change, negative = inhibition, usual class: inhibitors;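 note: potency is the fitted concentration of half-maximal effect; plate controls were DMSO for no effect and rapamycin for full effect; nearly all actives have a fitted effect of over 50% in size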
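Cell-based qHTS: Tsc2-/- p53-/- MEF, 24 h cpd, 37 °C; fix/perm, anti-phospho-S6 Alexa-488 + PI; Acumen 488 nm scan; pS6/PI ratio, % positive cells; rapamycin 7.5 nM = inhibition ref; PI count = viability.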
PMP22 txn: Cell-based coincidence reporter assay to measure PMP22 gene transcription in S16 Pmp22-F2sN cells - Primary screen | S16 Pmp22-F2sN Schwann cells, FLuc/NLuc coincidence luminescence, 24 h | Potency, µM (doses to about 57.5 µM), for inactives: at the highest dose activity change, negative = inhibition, actives largely listed as inhibitors | actives 2% (n = 43,000) | AID 1508649, 2021; active = clear falling dose curves in both reporters; inconclusive = both reporters move, but less clearly or upward; inactive = either reporter flat; the % is the NLuc reporter signal; note: potency is the fitted concentration of half-maximal effect; % is set by controls: 0 for no effect and ±100 for the full control effect
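S16(c9) Schwann cells with FLuc/NLuc coincidence reporter in the Pmp22 3' UTR; compounds pin-transferred, 24 h at 37C. Dual-luciferase read: FLuc first, then NLuc after Stop&Glo, each 10 min at room temperature.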
SKOV3 invasion: Primary qHTS assay for Inhibitors of ovarian cancer metastasis using an organotypic tumor microenvironment (TME) model; actives 0.1% (n = 46,000); SKOV3ip1-GFP adhesion/invasion on 3D omental model, fluorescence; Potency, µM (titrated, usually from 45.8 µM), for inactives: at the highest dose activity change, negative = inhibition, most hits filed as inhibitors;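 note: potency is the fitted concentration of half-maximal effect; plate controls were DMSO wells for no effect and tomatine positive control wells for full effect; nearly all actives have a fitted effect of over 65% in size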
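A 3D layer of primary human omental fibroblasts, mesothelial cells, fibronectin and collagen I, grown 48 hr, received SKOV3ip1-GFP cells in serum-free medium plus compounds at 0.36-46 umol/L. After 2 hr RT and 16 hr 37 C, fixed adherent GFP cells were counted; normalized to DMSO and tomatine.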
HTT promoter inh: Primary qHTS for Identification of Small Molecule Inhibitors of Huntingtin Promoter Activity; HEK293 HTT promoter firefly luciferase reporter, 24 h; Potency, µM (top dose mostly 57.5 µM), for the others: at the top dose activity change, negative = inhibition, hits mostly inhibitors; actives 0.93% (n = 48,000); AID 1508623, 2021; note: potency is the fitted concentration of half-maximal effect; nearly all actives have a fitted effect of over 50% in size
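HEK293 cells carrying firefly luciferase reporters were seeded at 2,500 per well in Opti-MEM and cultured for 24 h. They were then treated with compounds at up to 57.5 uM final for 24 h at 37 degrees C before Dual-Glo luminescence readout.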
S16 F2sN tox: Cell viability qHTS assay in S16 Pmp22-F2sN cells | S16 Pmp22-F2sN Schwann cells (luciferase reporters placed in the Pmp22 gene) viability, CellTiter-Glo, 24 h | Potency, µM (doses to about 57.5 µM), without a hit: at the highest dose activity change, negative = cytotoxicity, actives largely listed as cytotoxic | actives 0.48% (n = 43,000); note: potency is the fitted concentration of half-maximal effect; % is set by controls: 0 for no effect and ±100 for the full control effect; nearly all actives have a fitted effect of over 65% in size
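S16 Schwann cells carrying the Pmp22-F2sN reporter, seeded in 1536-well format, were exposed to library compounds for 24 h at 37C. Viability was read as CellTiter-Glo luminescence after 15 min at room temperature.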
NLuc sat counter: Biochemical NLuc saturation counterscreen for small molecule modulators of PMP22 gene expression - Nano-Glo assay. shares compounds with PMP22 txn. Secreted NLuc enzyme (filtered S16 cell medium), Nano-Glo luminescence. Potency, µM (doses to about 57.5 µM), for inactives: top-dose activity change, negative = inhibition, actives largely listed as inhibitors. actives 4% (n = 690); note: potency is the fitted concentration of half-maximal effect; % is set by controls: 0 for no effect and ±100 for the full control effect
NLuc Km ctr: Biochemical coelenterazine-based NLuc counterscreen for small molecule modulators of PMP22 gene expression - Km assay; secreted NLuc enzyme, coelenterazine luminescence, Km conditions; shares compounds with PMP22 txn; Potency, µM (top dose mostly 57.5 µM), for inactives: at the top dose activity change, negative = inhibition, most hits filed as inhibitors; actives 5% (n = 690); note: potency is the fitted concentration of half-maximal effect; % is set by controls: 0 for no effect and ±100 for the full control effect
FLuc counter: Biochemical FLuc counterscreen for small molecule modulators of PMP22 gene expression; 690 tested, under 10 active; AID 1508640, 2021; purified P. pyralis FLuc, luminescence, 10 min; Potency, µM (highest dose often 57.5 µM), without a hit: top-dose activity, negative = inhibition, actives largely listed as inhibitors; shares compounds with PMP22 txn; note: % of control where 0% means no effect
Target sequence (P08659 whole entry, looked up): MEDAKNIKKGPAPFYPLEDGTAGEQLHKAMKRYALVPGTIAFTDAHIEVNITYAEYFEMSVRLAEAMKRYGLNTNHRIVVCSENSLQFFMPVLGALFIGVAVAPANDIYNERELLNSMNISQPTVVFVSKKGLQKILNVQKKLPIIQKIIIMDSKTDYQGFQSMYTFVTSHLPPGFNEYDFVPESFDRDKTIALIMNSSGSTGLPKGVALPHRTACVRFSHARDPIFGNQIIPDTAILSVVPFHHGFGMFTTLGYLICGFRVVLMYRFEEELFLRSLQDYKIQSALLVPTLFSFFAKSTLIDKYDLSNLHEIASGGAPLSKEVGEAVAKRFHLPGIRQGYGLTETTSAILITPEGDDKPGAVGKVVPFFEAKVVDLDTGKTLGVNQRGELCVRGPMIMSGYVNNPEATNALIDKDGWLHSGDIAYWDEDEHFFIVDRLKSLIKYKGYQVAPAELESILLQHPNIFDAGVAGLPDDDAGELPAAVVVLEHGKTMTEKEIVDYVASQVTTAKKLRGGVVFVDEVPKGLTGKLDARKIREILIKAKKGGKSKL
S16 viab conf: Cell viability qHTS assay in S16 Pmp22-F2sN cells - Confirmatory screen. shares compounds with PMP22 txn. S16 Schwann cells viability, CellTiter-Glo ATP luminescence, 24 h. Potency, µM (titrated, usually from 57.5 µM), without a hit: at the highest dose activity change, negative = viability loss, usual class: cytotoxic. actives 7% (n = 690); note: potency is the fitted concentration of half-maximal effect; % is set by controls: 0 for no effect and ±100 for the full control effect
PMP22 txn conf: Cell-based coincidence reporter assay to measure PMP22 gene transcription in S16 Pmp22-F2sN cells - Confirmatory screen. S16 Schwann cells Pmp22-F2sN, dual luciferase, 24 h. actives 22% (n = 690). Potency, µM (top dose mostly 57.5 µM), for inactives: at the top dose activity change, negative = inhibition, actives largely listed as inhibitors. AID 1508646, 2021. shares compounds with PMP22 txn; active = clear falling dose curves in both reporters; inconclusive = both reporters move, but less clearly or upward; inactive = either reporter flat; the % is the FLuc reporter signal; note: potency is the fitted concentration of half-maximal effect
PMP22 prot conf: Cell-based HiBiT reporter assay to measure PMP22 protein expression in S16 Pmp22-HiBiT cells - Confirmatory screen. shares compounds with PMP22 txn. S16 Schwann cells Pmp22-HiBiT, luminescence, 48 h. Potency, µM (highest dose often 27.9 µM), for inactives: at the highest dose activity change, negative = inhibition, usual class: inhibitors. 95 tested, under 10 active. AID 1508647, 2021
Target sequence (P25094 whole entry, looked up): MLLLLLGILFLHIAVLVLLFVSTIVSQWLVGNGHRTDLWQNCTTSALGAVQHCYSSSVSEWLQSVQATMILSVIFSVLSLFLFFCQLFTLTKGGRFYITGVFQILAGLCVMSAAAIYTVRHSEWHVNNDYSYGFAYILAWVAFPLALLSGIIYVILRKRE
Active calls of the source: *; i = inactive; u = inconclusive; x = not tested or not shown; [ ] = dose if it differs, or a comment. Unless noted, calls come from the whole dose curve; as a rule, active = well fitted curve in the direction sought with a large enough effect; inconclusive = small, poorly fitted or top-dose-only effect, or another doubt; inactive = no such curve, though single readings can be large; an effect the other way counts as inactive or inconclusive.

SMILES | HTT-AS promoter | pS6 MEF inh | PMP22 txn | SKOV3 invasion | HTT promoter inh | S16 F2sN tox | NLuc sat counter | NLuc Km ctr | FLuc counter | S16 viab conf | PMP22 txn conf | others
O=C(C=Cc1ccc(/C=C/C(=O)Nc2ccc(C3=NCCN3)cc2)cc1)Nc1ccc(C2=NCCN2)cc1 | -22% | x | x | -5% | -6% | x | x | x | x | x | x
COc1ccc(N(CC(=O)Nc2cc(Cl)ccc2C)S(=O)(=O)c2c(C)noc2C)cc1 | -48% | -17% | 14µM* | -30% | u | -5% | -8% | u | 1% | -8% | u | PMP22 prot conf=u
O=C1c2[nH]nc(-c3ccccc3O)c2C(c2ccc(Cl)cc2)N1CCc1ccccc1 (configuration not stated) | -46% | 16µM* | u | -6% | u | -27% | x | x | x | x | x
COc1cc2ncn(-c3cc(OCc4ccccc4S(C)(=O)=O)c(C#N)s3)c2cc1OC | -20% | x | x | 0% | u | x | x | x | x | x | x
Cc1cc(C)c(NC(=O)Cn2c(=O)n(Cc3ccco3)c(=O)c3ccc(C(=O)NC4CCCC4)cc32)c(C)c1 | -7% | -7% | 5µM* | -7% | -8% | 14% | -13% | 8% | -17% | 22µM* | 12µM* | PMP22 prot conf=17%
CCCn1c(=O)c2[nH]c(-c3cnn(Cc4cccc(C(F)(F)F)c4)c3)nc2n(CC)c1=O | 0% | x | x | 3% | 4% | x | x | x | x | x | x
Cn1nnnc1SCCNCc1cc(Br)ccc1OCc1ccccc1Cl | -52% | -16% | 16µM* | -1% | 28µM* | u | u | u | -24% | -21% | u
CCOc1ccc(OCC)c(NC(=O)CN(C)S(=O)(=O)c2ccc3c(c2)CCCC(=O)N3)c1 | -35% | 7% | 20µM* | -7% | u | -4% | -4% | -2% | 0% | 4% | -23%
CNC(=O)c1c(-c2ccc(F)cc2)oc2cc(N(CCO)S(C)(=O)=O)c(C3CC3)cc12 | -37% | x | x | -1% | -7% | x | x | x | x | x | x
C[C@]12CC[C@H](O)CC1=CC[C@@H]1[C@H]2CC[C@]2(C)C(c3cccnc3)=CC[C@H]12 | -11%[25.1 µM] | x | x | -14%[23.2 µM] | 1%[25.2 µM] | x | x | x | x | x | x
CC1CCN(C(=O)CSc2nnc(NC(=O)Nc3ccccc3)s2)CC1 | -33% | 3% | 19µM* | i | u | -24% | u | u | u | u | 1%
Cc1ccc(C)c(NC(=O)Cn2c(=O)n(Cc3ccco3)c(=O)c3oc4ccccc4c32)c1 | u | 5% | 12µM* | 4% | 5% | -2% | -17% | 3% | 0% | -24% | u
CCC(Sc1nc2ccccc2c2nc(-c3ccccc3)nn12)C(=O)Nc1cccc(OC)c1 (configuration not stated) | -6% | 0% | 13µM* | -1% | 7% | u | -3% | -3% | -3% | -25% | 15µM* | PMP22 prot conf=u
COc1ccc(-c2noc(CSc3nnc(-c4ccncc4)n3-c3cccc(C)c3)n2)cc1OC | -29% | 1% | 10µM* | 5% | u | -3% | u | u | -12% | -16% | -57%
CCCN1CCN(CCCNC(=O)Cn2c(-c3cccs3)cc3ccccc32)CC1 | -14% | 1% | u | 5% | -26% | 6% | x | x | x | x | x | PMP22 prot conf=u
CNc1nc(-c2ccc3c(N)n[nH]c3c2)cc(N2C[C@@H](C(=O)NC3CCCCC3)CC[C@@H]2C)n1 | -26% | x | x | -27% | -18% | x | x | x | x | x | x
Cc1cccn2c(=O)c3cc(C(=O)NC(C)c4ccccc4)c(=N)n(CCOCCO)c3nc12 (configuration not stated) | -5% | 1% | -28% | i | -1% | 5% | x | x | x | x | x
CCOCCCn1c(=N)c(C(=O)NC2CCCC2)cc2c(=O)n3cccc(C)c3nc21 | -4% | -6% | u | 17% | -5% | -3% | -5% | 1% | 0% | 24% | u
COc1ccc(NS(=O)(=O)c2ccc3[nH]c4c(c3c2)CCCC4)cc1OC | -47% | -17% | 14µM* | 3% | 20µM* | -10% | -6% | u | 2% | u | u
COC1=C2C[C@@H](C)C[C@H](OC)[C@@H](O)[C@@H](C)C=C(C)[C@H](OC(N)=O)[C@@H](OC)C=CC=C(C)C(=O)NC(=CC1=O)C2=O | -65% | x | x | -5% | u | x | x | x | x | x | x
